This is part of a sample that, as a whole, favours compounds with a hit. Of some 83,000 tested, about 20% had one in any assay.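 Assay: single dose, 48 h. Readout: percent growth (0 = no net growth; negative = cell death). Active: <10.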 A number with no mark means an inactive call. The source made the active and inactive calls.
Tests used:
Assay in all cases: NCI-60 one-dose screen, 48 h (100 = growth as untreated, 0 = no growth, -100 = all killed)
Details in all cases: 10 µM
SR leukemia = tested on: SR leukemia
RPMI-8226 leukemia = tested on: RPMI-8226 leukemia
OVCAR-8 ovarian = tested on: OVCAR-8 ovarian
OVCAR-5 ovarian = tested on: OVCAR-5 ovarian
OVCAR-4 ovarian = tested on: OVCAR-4 ovarian
SK-OV-3 ovarian = tested on: SK-OV-3 ovarian
OVCAR-3 ovarian = tested on: OVCAR-3 ovarian
HS 578T breast = tested on: HS 578T breast
NCI/ADR-RES ovarian = tested on: NCI/ADR-RES ovarian
T-47D breast = tested on: T-47D breast
BT-549 breast = tested on: BT-549 breast
MDA-MB-435 melanoma = tested on: MDA-MB-435 melanoma
SW-620 colon = tested on: SW-620 colon
MCF7 breast = tested on: MCF7 breast
HCT-116 colon = tested on: HCT-116 colon
HCC-2998 colon = tested on: HCC-2998 colon
KM12 colon = tested on: KM12 colon

Compound | growth (SR leukemia) | growth (RPMI-8226 leukemia) | growth (OVCAR-8 ovarian) | growth (OVCAR-5 ovarian) [%] | growth (OVCAR-4 ovarian) | growth (SK-OV-3 ovarian) | growth (OVCAR-3 ovarian) | growth (HS 578T breast) | growth (NCI/ADR-RES ovarian) | growth (T-47D breast) | growth (BT-549 breast) | growth (MDA-MB-435 melanoma) | growth (SW-620 colon) | growth (MCF7 breast) | growth (HCT-116 colon) | growth (HCC-2998 colon) | growth (KM12 colon)
O=C1c2c(c(=O)[nH]c3ccccc23)CCN1Cc1ccccc1 | 115% | 91.9% | 96.4% | 92.9 | 155% | 98.1% | 121% | 119% | 98.6% | 86.1% | 87.1% | 110% | 105% | 97.5% | 94.8% | 111% | 114%
O=C(Nc1ccc(OCc2nnc(-c3ccc(Cl)cc3)o2)c(F)c1)Nc1ccc(Cl)c(C(F)(F)F)c1 | -15.4% (active) | -22.2% (active) | 11.6% | 26.6 | 17.2% | 35.2% | 0.829% (active) | 14.5% | 7.99% (active) | 4.57% (active) | -13.9% (active) | 8.01% (active) | 15.7% | 3.17% (active) | 2.12% (active) | 9.15% (active) | 3.14% (active)
O=C1/C=C/[C@@H](O)[C@@H]2C[C@@H](O)C[C@H]2/C=C/CCC[C@H](C(F)(F)F)O1 | -5.34% (active) | -23.8% (active) | 2.07% (active) | 16.2 | 28.5% | 57.8% | -28% (active) | 38.5% | -9.43% (active) | -57.2% (active) | 15.8% | 6.68% (active) | -23.1% (active) | -64.2% (active) | -30.4% (active) | -36.5% (active) | 30%
COc1cc(NC(=O)C2=C(N3CCOCC3)/C(=C/c3ccc(Cl)cc3)CC2)cc(OC)c1OC | 35.1% | 33.2% | 72.7% | 103 | 83.2% | 114% | 85.9% | 95.2% | 72.5% | 71.1% | 103% | 75.3% | 100% | 73.3% | 65.7% |  | 97.3%
CC(C)(O)CCl | 111% | 113% | 102% | 108 | 129% | 119% | 114% | 96% | 108% | 116% | 116% | 102% | 99.5% | 100% | 110% | 109% | 107%
CCN(CC)CCOC(=O)c1cc(OCc2ccccc2)c(OCc2ccccc2)c(OCc2ccccc2)c1 | 1.2% (active) | 32.9% | 56.3% | 83.3 | 75.5% | 100% | 64.9% | 66.3% | 52.5% | 66.8% | 86.8% | 74.7% | 19.7% | 8.2% (active) | 24% | 53.8% | 40.7%
COc1ccc(C(=O)N/N=C/c2cc(C(F)(F)F)ccc2Cl)cc1 | 102% | 121% | 102% | 95.5 | 91.7% | 99.8% | 108% | 92.6% | 90.9% | 90% | 96.1% | 91.1% | 98.8% | 60.3% | 93.2% | 95.7% | 101%
Cc1cc(CC(C)CC(C)(C)C)n(O)c(=O)c1 (stereo unspecified) (tested in a mixture with another compound) | 2.72% (active) | 39.8% | 20% | 41.4 | 22.4% | 57.6% | 24.2% | 62.8% | 0.595% (active) | 28.1% | 29.4% | 22.2% | 34.4% | 17.5% | 22.9% | 57.5% | 27.4%
COc1ccc(-c2nc(-c3nc4ccc(C)cc4[nH]3)cc3c2[nH]c2ccccc23)cc1 | 10.2% | 16.2% | 21.4% | 83.9 | 45.1% | 107% | 45.1% | 66.9% | 19.4% | 32.7% | 71.7% | 46% | 81.4% | 36.1% | 19.3% | 48.9% | 21%
COc1cc(C(=O)/C(C)=C/c2c[nH]c3ccccc23)cc(OC)c1OC | 17.1% | 49.9% | 20.3% | 53.3 | 50.1% | 29.9% | -8.19% (active) | 44.9% | 5.38% (active) | 53% | -9% (active) | 5.74% (active) | 29.9% | 15.4% | 2.11% (active) | 15.2% | 16.5%
COc1cc(/C=C/c2cc(/C=C/c3ccc(O)c(OC)c3)n(C(=O)Nc3ccccc3Cl)n2)ccc1O | -17.7% (active) | -22.3% (active) | 1.5% (active) | 13.2 | 6.59% (active) | -33.3% (active) | -26.8% (active) | -4.71% (active) | 20.8% | 4.55% (active) | -26.4% (active) | 4.08% (active) | 6.99% (active) | 4.41% (active) | 1.16% (active) | 2.83% (active) | 0.0939% (active)
CC(C)(C)OC(=O)N1CCc2c(sc3ncnc(N/N=C/c4cccc5ccccc45)c23)C1 | 24.1% | 2.4% (active) | 27.6% | 31.8 | 33.4% | 37% | 46.4% | 17.2% | 8.76% (active) | 12.6% | 58.7% | -11.7% (active) | 27.3% | 2.21% (active) | 10.5% | 37.1% | 23.4%
Nc1nc(Cn2c(-c3nonc3N)nc3ccccc32)nc(N2CCCCC2)n1 | 58.9% | 68% | 93.2% | 109 | 107% | 79.1% | 95.6% | 97.2% | 83.3% | 83% | 89% | 39.2% | 94.4% | 83.5% | 87.7% | 95.9% | 75.6%
COc1cccc2ccc(CC(O)(c3ccccc3)c3ccccc3)nc12 | 82.3% | 90.7% | 91.5% | 115 | 51.2% | 93.3% | 80.3% | 103% | 94.4% | 43.7% | 94.1% | 106% | 98.7% | 24.6% | 77.1% | 97.1% | 67.3%
O=[N+]([O-])c1ccc2ncccc2c1Cl | 7.28% (active) | 38.7% | 18.6% | 85.3 | 90.2% | 63.6% | 40.7% | 67% | 29.2% | 68.7% | 43.6% | -36.9% (active) | 14.5% | 13.4% | 5.31% (active) | 106% | -7.28% (active)
O=C1C=C(Nc2cccc(Br)c2)c2ccccc2C1=O | 56.8% | 63.1% | 69.5% | 73.1 | 77.6% | 25.7% | 38.9% | 38.5% | 71.1% | 102% | 14.7% | -25.2% (active) | 29.7% | 21% | 52% | 75.5% | 32.6%

Source: PubChem BioAssay (NCI)
